The panel holds about 83,000 compounds, 20% with a hit somewhere; the sample as a whole holds those more often.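 The test compound was applied at a single concentration to cells in 96-well plates for 48 hours, and percent growth was recorded.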 Active and inactive are the calls of the source. Rule for the calls: active = growth percent below 10; inactive = the rest.
tested on: SF-268 CNS; test: NCI-60 one-dose screen, 48 h (100 = growth as untreated, 0 = no growth, -100 = all killed); details: 10 µM unless noted

Row | SMILES | growth
1 | COc1cc(/C=C\c2cc(OC)c(OC)c(OC)c2)cc(N/C=C\C(=O)c2cc(OC)c(OC)c(OC)c2)c1OC | 41.1% (inactive)
2 | N#C[S-].[Au+].c1ccc(CN2[CH-]N(Cc3ccccc3)C(c3ccccc3)=C2c2ccccc2)cc1 | 29.9% (inactive)
3 | O=[N+]([O-])c1ccc(OP(=O)(CCl)N(CCCl)CCCl)cc1 (stereo unspecified) | 104% (inactive)
4 | O=C1CC2(CC3(Cl)C(Cl)=C(Cl)C2(Cl)C3(Cl)Cl)C(=O)O1 (stereo unspecified) | 114% (inactive)
5 | COc1cc2c(cc1OCCCCCn1c(-c3ccco3)nc3ccccc31)N=C[C@@H]1CCCN1C2=O | 8.92% (active)
6 | O=C(O)c1ccc([S-])cc1.[Au+].c1ccc(CN2[CH-]N(Cc3ccccc3)C(c3ccccc3)=C2c2ccccc2)cc1 | -42.7% (active)
7 | N#C[Se]Cc1cc(-c2ccccc2)n(-c2ccc(S(N)(=O)=O)cc2)n1 | -59.8% (active)
8 | COc1cc2c(cc1OCCCCn1c(-c3cccs3)nc3ccccc31)N=C[C@@H]1CCCN1C2=O | -7.58% (active)
9 | COc1ccc(/C=C\c2cc(OC)c(OC)c(OC)c2)cc1OCC(=O)Nc1nc2ccc(F)cc2s1 | 49.2% (inactive)
10 | O=C(Nc1ccc([N+](=O)[O-])cc1)C(Cl)(Cl)Cl | 97.6% (inactive)
11 | C[CH2][Sn]([Cl])([Cl])[CH2]C.Oc1ccccc1C=NCCN=Cc1ccccc1O | 106% (inactive)
12 | C[N+]12CN3CN(CN(C3)C1)C2 | 106% (inactive)
13 | C[C@]12CC[C@@H]3c4ccc(Oc5nc(N6CC6)nc(N6CC6)n5)cc4CC[C@H]3[C@@H]1CCC2=O | 29.9% (inactive)
14 | c1ccc(COc2ccc3[nH]cc(CCN(Cc4ccccc4)Cc4ccccc4)c3c2)cc1 | 92.4% (inactive)
15 | [Au+].[N-]=C=O.c1ccc(CN2[CH-]N(Cc3ccccc3)C(c3ccccc3)=C2c2ccccc2)cc1 | 84.5% (inactive)
16 | CC1=C(CCCNS(C)(=O)=O)C2=C(C)C3(CC3)[C@@](C)(O)C(=O)C2=C1 | 8.41% (active)
17 | C[C@]12CC[C@H]3[C@@H](CC[C@]4(O)C[C@@H](O[C@@H]5O[C@H](CO)[C@@H](O[C@@H]6OC[C@@H](O)[C@H](O)[C@H]6O)[C@H](O)[C@H]5O)CC[C@]34C=O)[C@@]1(O)CC[C@@H]2C1=CC(=O)OC1 | -44.6% (active)
18 | CN1C(=O)N[C@H]2[C@@H]3NC(=O)c4ccc(Br)n4[C@@H]3C[C@]21O | -2.59% (active)
19 | COC1OC(CO)C(O)C(O)[CH]1[Hg][O]C(C)=O (stereo unspecified) | 97.6% (inactive)

Row | SMILES | growth
20 | OCc1ccc2c(c1)OCO2 | 100% (inactive)
21 | Nc1nnnc2nc[nH]c12 | 28.6% (inactive)
22 | CC1CCCC(C[N+](C)(C)C)C1=O (stereo unspecified) | 112% (inactive)
23 | CNC(=O)Oc1cccc(C(F)(F)F)c1 | 118% (inactive)
24 | COc1cc2c(cc1OCCCn1c(-c3ccccn3)nc3ccccc31)N=C[C@@H]1CCCN1C2=O | 10.4% (inactive)
25 | CCCCCCCOC(C(=O)OCCN(CC)CC)(c1ccccc1)c1ccccc1 | 87.9% (inactive)
26 | CC(=O)OCC1O[C@@H]([S-])C(OC(C)=O)[C@H](OC(C)=O)[C@@H]1OC(C)=O.[Au+].c1ccc(CN2[CH-]N(Cc3ccccc3)C(c3ccccc3)=C2c2ccccc2)cc1 | 33.4% (inactive)
27 | COc1ccc(C(=O)c2sc3nc4c(cc3c2N)N2CCC4CC2)cc1OC | 105% (inactive)
28 | CC(CC1CCCCC1)NCc1ccccc1 (stereo unspecified) | 103% (inactive)
29 | COc1ccc(/C=C\c2cc(OC)c(OC)c(OC)c2)cc1OCC(=O)Nc1nc2ccc(C(F)(F)F)cc2s1 | 43% (inactive)
30 | O=C1CCC2(O)[C@@H]3Cc4ccc(O)c5c4[C@]2(CCN3Cc2ccoc2)C1O5 (stereo partly specified) | 108% (inactive)
31 | C/C(=C\c1cc(C(F)(F)F)nn1CCNC(=O)OC(C)(C)C)[C@@H]1C[C@@H]2O[C@]2(C)CCC[C@H](C)[C@H](O)[C@@H](C)C(=O)C(C)(C)[C@@H](O)CC(=O)O1 | 60.4% (inactive)
32 | CC(C)CCC(=O)O[C@H]1CC[C@H]2[C@@H]3CCC4=CC(=O)CC[C@]4(C)[C@H]3CC[C@]12C | 93.1% (inactive)
33 | ClCCN(CCCl)Cc1ccc(Nc2ccnc3cc(Cl)ccc23)cc1 | 25.3% (inactive)
34 | COc1cc(NC(C)CCCNC2CN3CCC2CC3)c2ncccc2c1 (stereo unspecified) | 89.6% (inactive)
35 | C=CCCCN=C=S | 77.4% (inactive)
36 | CCN(CC)CCOC(=O)C(OC(C)C)(c1ccccc1)c1ccccc1 | 93% (inactive)
37 | CCC1(C(C)C)C(=O)NC(=S)NC1=O | 96.1% (inactive)
38 | CC[C@]12C=CCN3CC[C@]4(C(=C(C(=O)OC)C1)Nc1cc(OC)c(OC(C)=O)cc14)[C@@H]32 | 19.5% (inactive)

tested on: SF-295 CNS; test: as above; details: 10 µM unless noted

Row | SMILES | growth
39 | O=C1CC2(CC3(Cl)C(Cl)=C(Cl)C2(Cl)C3(Cl)Cl)C(=O)O1 (stereo unspecified) | 100% (inactive)
40 | COc1cc2c(cc1OCCCCCn1c(-c3ccco3)nc3ccccc31)N=C[C@@H]1CCCN1C2=O | 9.61% (active)
41 | N#C[Se]Cc1cc(-c2ccccc2)n(-c2ccc(S(N)(=O)=O)cc2)n1 | -55.8% (active)
42 | COc1cc2c(cc1OCCCCn1c(-c3cccs3)nc3ccccc31)N=C[C@@H]1CCCN1C2=O | -8% (active)
43 | O=C(Nc1ccc([N+](=O)[O-])cc1)C(Cl)(Cl)Cl | 96.9% (inactive)
44 | C[N+]12CN3CN(CN(C3)C1)C2 | 117% (inactive)
45 | c1ccc(COc2ccc3[nH]cc(CCN(Cc4ccccc4)Cc4ccccc4)c3c2)cc1 | 91.4% (inactive)
46 | CC1=C(CCCNS(C)(=O)=O)C2=C(C)C3(CC3)[C@@](C)(O)C(=O)C2=C1 | 2.69% (active)
47 | C[C@]12CC[C@H]3[C@@H](CC[C@]4(O)C[C@@H](O[C@@H]5O[C@H](CO)[C@@H](O[C@@H]6OC[C@@H](O)[C@H](O)[C@H]6O)[C@H](O)[C@H]5O)CC[C@]34C=O)[C@@]1(O)CC[C@@H]2C1=CC(=O)OC1 | 8.52% (active)
48 | CN1C(=O)N[C@H]2[C@@H]3NC(=O)c4ccc(Br)n4[C@@H]3C[C@]21O | -36.2% (active)
49 | COC1OC(CO)C(O)C(O)[CH]1[Hg][O]C(C)=O (stereo unspecified) | 102% (inactive)
50 | OCc1ccc2c(c1)OCO2 | 93.8% (inactive)
51 | Nc1nnnc2nc[nH]c12 | 0.603% (active)
52 | CNC(=O)Oc1cccc(C(F)(F)F)c1 | 130% (inactive)
53 | COc1cc2c(cc1OCCCn1c(-c3ccccn3)nc3ccccc31)N=C[C@@H]1CCCN1C2=O | -3.07% (active)
54 | CCCCCCCOC(C(=O)OCCN(CC)CC)(c1ccccc1)c1ccccc1 | 123% (inactive)
55 | COc1ccc(C(=O)c2sc3nc4c(cc3c2N)N2CCC4CC2)cc1OC | 88.9% (inactive)
56 | CC(CC1CCCCC1)NCc1ccccc1 (stereo unspecified) | 93.6% (inactive)
57 | C/C(=C\c1cc(C(F)(F)F)nn1CCNC(=O)OC(C)(C)C)[C@@H]1C[C@@H]2O[C@]2(C)CCC[C@H](C)[C@H](O)[C@@H](C)C(=O)C(C)(C)[C@@H](O)CC(=O)O1 | 75.5% (inactive)
58 | CC(C)CCC(=O)O[C@H]1CC[C@H]2[C@@H]3CCC4=CC(=O)CC[C@]4(C)[C@H]3CC[C@]12C | 102% (inactive)
59 | C=CCCCN=C=S | 92.4% (inactive)
60 | CCN(CC)CCOC(=O)C(OC(C)C)(c1ccccc1)c1ccccc1 | 109% (inactive)
61 | CC[C@]12C=CCN3CC[C@]4(C(=C(C(=O)OC)C1)Nc1cc(OC)c(OC(C)=O)cc14)[C@@H]32 | 20.4% (inactive)

— PubChem BioAssay (NCI)
